Measured values reported in PubChem BioAssay (NCATS).
Results filed as inconclusive are left out. A call without a number means that no potency is given here. Unmarked numbers belong to inactive results. Activity calls are given as the source filed them. The call rests on the fitted dose curve; in most records, active means well fitted curve in the direction sought with a large enough effect; inconclusive means small, poorly fitted or top-dose-only effect, or another doubt; inactive means no such curve, though single readings can be large; an effect the other way counts as inactive or inconclusive. Where a SMILES comes first, the peptide text is derived from it.

What was measured:
[1] = tested on: Zika virus NS2B-NS3 protease; assay: Primary screen GU AMC qHTS for Zika virus inhibitors (AID 1347154); further: nearly all actives have a fitted effect of over 70% in size
Summary of the method: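 Unlinked Zika NS2B hydrophilic domain/NS3 protease domain noncovalent complex (25 nM final) in 10 mM Tris-HCl pH 8.0, 0.01% Tween 20, with AMC peptide substrate. Fluorescence (ex 340, em 450 nm) change over 15 min, room temperature; percent inhibition fitted to 4-parameter Hill equation.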

[2] = Primary qHTS for small molecule stabilizers of the endoplasmic reticulum resident proteome: Secreted ER Calcium Modulated Protein (SERCaMP) assay (AID 1508630)
Summary of the method: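 The SH-SY5Y reporter protocol was run at 3 concentrations up to 38.3 uM (primary) or 11 concentrations (follow-up): 16 h compound, 100 nM thapsigargin for 4 h, then extracellular luciferase luminescence.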

| Compound | Potency [1] | Potency [2] | activity change, negative = inhibition [1] | activity change, negative = inhibition [2] |
| --- | --- | --- | --- | --- |
| NCC(CC(=O)O)c1ccc(Cl)s1 (stereo unspecified) | inactive | inactive | – | – |
| CO[C@@H]1C[C@@H](C[C@H]2CC[C@H](C)[C@@H]([C@@H](C)C(=O)O)O2)O[C@]2(O[C@](C)([C@H]3CC[C@@](C)(C4OC([C@H]5O[C@@](O)(CO)[C@H](C)C[C@@H]5C)C[C@@H]4C)O3)C[C@H]2C)[C@@H]1C (stereo partly specified) | inactive | inactive | – | – |
| C[C@H](NC(=O)[C@@H](N)Cc1ccc(O)cc1)C(=O)N[C@@H](Cc1ccccc1)C(=O)N[C@@H](Cc1ccccc1)C(N)=O (H-YAFF-NH2) | – | – | 0.112% [at 6.83 µM] | -10.3% [at 3.88 µM] |
